Reference: ChEMBL document CHEMBL4513216, “Probing the Open Global Health Chemical Diversity Library for Multistage-Active Starting Points for Next-Generation Antimalarials” (ACS Infect Dis, 2020)
In all, about 68,000 compounds went through this assay and about 2,700 (4%) showed an effect of 50% or more. This excerpt belongs to a sample that is enriched for strong results.

Each molecule was assayed on Plasmodium berghei (assay: Screen against P. berghei liver stage (PbLuc), transformed with Luciferase, at 2uM). Details: tested at 2 uM.
Type: functional, HepG2
Work on Cc1cnn(CC2CCCN2C(=O)c2sccc2C#N)c1 (centres undefined) yielded an INHIBITION of 16.25%. Molecule CN(C)S(=O)(=O)N1C[C@@H]2C[C@H](C(=O)NCc3ccccc3)[C@H](C1)O2 has an INHIBITION of -32.96%. CC(C)c1[nH]c2ncccc2c1CN1CCOCC1 showed an INHIBITION of 68.53%. CC(C)n1nc(CN2CCOCC2)c2c1CN(C(=O)c1ccno1)C2 gave an INHIBITION of 29.3%. O=C(NCCNc1ncccn1)C1CC(=O)N(Cc2ccccn2)C1 (centres undefined) showed an INHIBITION of 35.65%. CC(NC(=O)c1cc(=O)n(C)c(=O)n1C)c1ccccc1-n1cccn1 (centres undefined) gave an INHIBITION of 50.97%. O=C(C1CCCOC1)N1CCCCc2ccccc21 (centres undefined) gave an INHIBITION of 16.09%. Cc1cccc(C)c1OCCNC(=O)NC(C)c1nncn1C (centres undefined) gave an INHIBITION of 64.53%. CCn1nc(C)cc1C(=O)N1C[C@@H](CN(C)C)[C@@H](CO)C1 was tested, and the INHIBITION was 31.31%. CN1CC(C(=O)NC2(c3ccc(Cl)cc3)CCOCC2)CC1=O (centres undefined) was tested, and the INHIBITION was 3%. For CCCOCC(=O)NS(=O)(=O)c1ccc2c(c1)OCCCO2, the INHIBITION was -16.42%. For Cc1cc(NCCS(C)(=O)=O)nc2ccccc12, the INHIBITION was -0.6%. O=C(NCCn1ccc(-c2ccncc2)n1)c1ccc2c(c1)OCO2 gave an INHIBITION of 6.33%. For Brc1ccc(NCCCOC2CCOCC2)nc1, the INHIBITION was -11.28%. For COC(=O)N1CC[C@@]2(C1)[C@H](OC)CN(c1ccccc1)S2(=O)=O, the INHIBITION was 22.01%. In the case of Cc1nc(CN(C)c2nccc(N(C)C)n2)cs1, the INHIBITION is reported as -13.89%. Cc1nc(CN2CCCN(CC(=O)N(C)CCC#N)CC2)no1 was tested, and the INHIBITION was -14.14%. CCCN1CCC(CC(=O)N2CCC(C(O)c3nccn3C)CC2)CC1 (centres undefined) showed an INHIBITION of 51.19%. Molecule CC1CCCN(CCNC(=O)c2scnc2Cl)C1 (centres undefined) has an INHIBITION of 78.42%. For c1cncc(COCc2cncc3c2CCN(Cc2ccoc2)C3)c1, the INHIBITION was 25.5%. Work on COc1cccc(CC(=O)N2CCCC(n3nc(C)cc3C)C2)c1 (centres undefined) yielded an INHIBITION of 62.75%. Work on Nc1nc(C(=O)NCC2CCC3(CCNCC3)CO2)cs1 (centres undefined) yielded an INHIBITION of -51.85%. With CCN1CCOCC2(CCCN(C(=O)c3conc3C)C2)C1 (centres undefined) the INHIBITION was 16.67%. CCS(=O)(=O)c1ccccc1N1CCC(NC(=O)NC2CCCC2)CC1 was tested, and the INHIBITION was 64.71%. For COc1cc2c(nn1)CCN(Cc1noc(-c3ccccc3)n1)C2, the INHIBITION was 0.12%. In the case of CCC(CC)C(CNC(=O)Nc1cnn(CCOC)c1)N(C)C (centres undefined), the INHIBITION is reported as 66.11%. Molecule CC(C)OCCCNC(=O)CS(=O)(=O)Cc1ccc(C(C)(C)C)cc1 has an INHIBITION of 33.22%. In the case of Cc1cnc(C)c(N2CCC(c3nnc(CN(C)C)n3C3CC3)CC2)n1, the INHIBITION is reported as -13.88%. Work on O=S(=O)(C1CC1)N1C[C@H]2CCC[C@@]2(COc2ccccn2)C1 yielded an INHIBITION of -3.87%. Work on O=C(CC1CC1)N1CCO[C@H]2[C@H](OCCCn3cccn3)CC[C@@H]21 yielded an INHIBITION of 37.74%. CCn1cnnc1CNC(=O)N1CCC(C)CC1 gave an INHIBITION of 56.4%. Work on C[C@H](NC(=O)C1CCCC1)c1nc2cc(-c3ccc(F)cc3)ncn2n1 yielded an INHIBITION of 39.48%. Cc1n[nH]cc1CNC1CCN(c2ccccc2)CC1 gave an INHIBITION of 7.83%. Work on CN(C)C(=O)CN1C[C@H]2CN(Cc3cccc(F)c3)C(=O)[C@H]2C1 yielded an INHIBITION of 53.98%. Cn1c2ncccc2c(=O)n1CC(=O)NCCc1c(F)cccc1F was tested, and the INHIBITION was -0.83%. For O=C(Nc1cc(CCC2CCN(CCO)CC2)ccn1)c1ccccn1, the INHIBITION was 35.19%. Molecule O=C(NCC(O)c1ccc(F)c(F)c1)c1ccccc1F (centres undefined) has an INHIBITION of 26.74%. Work on O=C(Nc1ccccc1)NC1CCN(C2CCOC2)CC1 (centres undefined) yielded an INHIBITION of -22.24%. CCc1nccn1C1CCCN(C(=O)c2cncnc2C)C1 (centres undefined) was tested, and the INHIBITION was 4.41%. O=C(CO)N1CCOC2(CCCN(c3ncc(F)cn3)C2)C1 (centres undefined) was tested, and the INHIBITION was 14.27%. Work on O=C(CN1CCCC1CC(=O)c1ccccc1)NCc1ccccn1 (centres undefined) yielded an INHIBITION of -47.19%. Cc1ccc(-c2noc(CN3CCCC(Cn4cncn4)C3)n2)cc1 (centres undefined) gave an INHIBITION of -35.33%. Molecule Cc1cc(C2CCCN(CCc3ccccn3)C2)n[nH]1 (centres undefined) has an INHIBITION of -12.48%. For O=C(NCCOCCO)c1cccnc1Oc1ccc(Cl)cc1, the INHIBITION was 21.75%. Molecule c1cnn(-c2ccc(CCNC3CCN(C4CC4)C3)cc2)c1 (centres undefined) has an INHIBITION of 27.73%. CCn1c(CC2CCN(C(=O)c3cc(C(C)C)nn3C)CC2)n[nH]c1=O was tested, and the INHIBITION was 32.26%. C[C@@H]1CN(Cc2nc(C(N)=O)no2)CC[C@@]1(O)C1CC1 was tested, and the INHIBITION was 59.1%. CC(C)c1nnc2n1CCN(CC(=O)N1CCc3sccc3C1)C2 showed an INHIBITION of -38.92%. For CC(=O)c1cccc(OCC(=O)NS(=O)(=O)c2ccc(C)s2)c1, the INHIBITION was -36.13%. Molecule CC(=O)Nc1ccc(CN2CCOC2=O)cc1 has an INHIBITION of 55.66%. NC(=O)C1CCCN1c1cc(N2CCc3ccccc3C2)ncn1 (centres undefined) was tested, and the INHIBITION was -4.95%. Molecule CC(C)c1nccn1C(C)C(=O)NC1CCN(S(C)(=O)=O)CC1 (centres undefined) has an INHIBITION of 8.13%. For CNC(=O)c1cccc(NC(=O)NC(C)c2cc(C)oc2C)c1C (centres undefined), the INHIBITION was 57.75%. For CCOCCOC(C)C(=O)NCc1cn2cc(Cl)ccc2n1 (centres undefined), the INHIBITION was 52.74%. Work on CCOc1ccc(S(=O)(=O)N(CCOC)Cc2ccoc2)cc1F yielded an INHIBITION of 21.37%. Cc1cccc2c1ccn2CCC(=O)O showed an INHIBITION of 4.39%. With CC(C)(C)C(=O)NCCCn1cncn1 the INHIBITION was 32.55%. With CC1COCCN1Cc1nc(Cc2ccccc2)no1 (centres undefined) the INHIBITION was -23.37%. c1ccc2oc(N3CCn4c(nnc4C4CC4)C3)nc2c1 showed an INHIBITION of -45.42%. For CC(C)(C)c1nccc(C2(c3ccccc3Cl)CCNCC2)n1, the INHIBITION was 2.06%. With CCc1cnc(CN(C(C)=O)C2CCN(CC3(O)CCCCC3)C2)o1 (centres undefined) the INHIBITION was 43.79%. O=C(CCN1CCCCO1)NC1CCCN(CC2CCCCC2)C1 (centres undefined) showed an INHIBITION of -0.88%. With CC1CN(Cc2noc(C3CC3)n2)CCN1Cc1noc(C2CC2)n1 (centres undefined) the INHIBITION was 33.82%. In the case of CCc1cc(C(F)(F)F)n2nc(C3CCCN3C(=O)COC)cc2n1 (centres undefined), the INHIBITION is reported as 33.56%. Work on Cc1ccc(C(CC(=O)O)NC(=O)CCc2cccs2)cc1 (centres undefined) yielded an INHIBITION of -34.12%. With Fc1cnc(N2CCCC3(CCN(Cc4cccs4)C3)C2)nc1 (centres undefined) the INHIBITION was 31.25%. CCc1nc(CN2CCOC(CN(CC)c3cccnn3)C2)cs1 (centres undefined) gave an INHIBITION of -24.11%. For Cc1cc(C2CCCN(C(=O)COc3cc(C)on3)C2)n[nH]1 (centres undefined), the INHIBITION was 60.64%. COc1ccc(CCN2CC(n3nc(C)cc3C)C2)cc1 was tested, and the INHIBITION was 33.55%.
